The text below walks through data of PubChem BioAssay AID602304 (NMMLSC, 2012).

Entries with a potency or affinity are not part of this list. Active and inactive are the calls of the source. How the calls were made is not given here.

This assay is described as follows: vacuolar alkalinization by V-ATPase blockade – S. cerevisiae, BCECF dye, powder set 1, dose response (AID 602304). The following applies: BCECF fluorescence; series mostly up to 100 µM.
Turning to `CS(=O)(=O)c1ccc2nc(N3CCN(C(=O)c4ccc([N+](=O)[O-])o4)CC3)sc2c1`, the compound was called inactive. Consider `Cc1cc(C(=O)N2CCN(c3nc4ccc(F)cc4s3)CC2)no1`, for which the compound was classed as inactive. `CS(=O)(=O)c1cccc2sc(N3CCN(C(=O)c4ccc([N+](=O)[O-])o4)CC3)nc12`: the result was inactive. Then `O=C(C1CCCCC1)N1CCN(c2nc3ccc(F)cc3s2)CC1`, with “inactive”. `O=C(c1cnccn1)N1CCN(c2nc3ccc(F)cc3s2)CC1`: the compound was called inactive.

For `O=C(c1ccno1)N1CCN(c2nc3ccc(F)cc3s2)CC1`, the outcome was inactive.

With `O=C(c1ccc(Br)s1)N1CCN(c2nc3ccc(F)cc3s2)CC1`, the outcome was inactive. Then `Cc1cc(C(=O)N2CCN(c3nc4ccc(F)cc4s3)CC2)on1`, with “inactive”; and `O=C(Nc1ccccc1N1CCOCC1)c1ccc([N+](=O)[O-])o1`, with “inactive”. Consider `CC(C)(C)C(=O)N1CCN(c2nc3ccc(F)cc3s2)CC1`, for which the call was inactive. For `O=C(c1ccc([N+](=O)[O-])o1)N1CCN(c2ccccn2)CC1`, the compound was classed as inactive. Take `Cc1cc(C(=O)N2CCN(c3nc4ccc(F)cc4s3)CC2)nn1C`: the result was inactive. Consider `O=C(c1nc2ccccc2s1)N1CCN(c2nc3ccc(F)cc3s2)CC1`, for which the call was inactive.

With `Cc1cc(C(=O)N2CCN(c3nc4ccc(F)cc4s3)CC2)n(C)n1`, the compound was classed as inactive.

As for `O=C(c1ccco1)N1CCN(c2nc3ccc(F)cc3s2)CC1`, the compound was classed as inactive. With `O=C(c1ccc(Cl)s1)N1CCN(c2nc3ccc(F)cc3s2)CC1`, the outcome was inactive. `O=C(c1ccc([N+](=O)[O-])o1)N1CCN(c2nccs2)CC1`: the compound was called inactive. As to `O=C(c1cccs1)N1CCN(c2nc3ccc(F)cc3s2)CC1`, the compound was classed as inactive. To `O=C(C1CC1)N1CCN(c2nc3ccc(F)cc3s2)CC1` belongs “inactive”.
